Data from PubChem BioAssay AID652190 (Johns Hopkins Ion Channel Center, 2013).
Active and inactive are the calls of the source.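 How the source made its calls: active means peak inhibition above 30% at some tested dose, together with a fitted dose response curve; inactive means no inhibition at all doses, or no curve obtained.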

What follows are compounds tested against Inward rectifier potassium channel 2 (Mus musculus) (UniProt P35561) (assay: off-target blockade of inward rectifier Kir2.1 – cell-based, FluxOR thallium flux, HEK293, CRC, selectivity assay for TASK1 inhibitor project, SAR follow-up (AID 652190)). Details: Kir2.1-expressing cells; series mostly up to 30 µM.
Inward rectifier potassium channel 2 (Mus musculus), sequence (P35561 whole entry, looked up): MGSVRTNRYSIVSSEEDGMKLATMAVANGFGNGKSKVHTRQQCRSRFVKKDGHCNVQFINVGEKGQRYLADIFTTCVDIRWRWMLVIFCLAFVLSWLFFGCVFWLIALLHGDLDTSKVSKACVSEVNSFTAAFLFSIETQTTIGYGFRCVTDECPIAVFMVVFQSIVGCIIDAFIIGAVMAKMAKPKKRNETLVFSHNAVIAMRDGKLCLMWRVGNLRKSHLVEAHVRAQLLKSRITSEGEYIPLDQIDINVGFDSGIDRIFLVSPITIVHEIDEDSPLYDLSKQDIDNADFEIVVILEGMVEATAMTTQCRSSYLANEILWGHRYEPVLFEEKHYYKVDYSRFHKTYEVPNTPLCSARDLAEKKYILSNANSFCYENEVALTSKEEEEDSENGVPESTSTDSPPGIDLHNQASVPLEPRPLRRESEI

outcome, inactive:
CCCC(=O)C1CCN(c2ncnc3c2CN(C(=O)c2ccc(-c4ccccc4)cc2)CC3)CC1
COc1ccccc1C(=O)Nc1cccc(NC(=O)c2cccc3ccccc23)c1
COc1c(F)cccc1C(=O)Nc1cccc(NC(=O)c2cccc(C)c2)c1
COc1ccc(CC(=O)NCc2ccccc2-c2ccccc2C(=O)NCc2ccc(F)cc2F)cc1
COc1ccc(F)cc1C(=O)Nc1cccc(NC(=O)c2cccc(C)c2)c1
CC(C)c1ccccc1C(=O)Nc1cccc(NC(=O)c2ccccc2OC(F)(F)F)c1
COc1cnccc1C(=O)Nc1cccc(NC(=O)c2cccc(C)c2)c1
COc1ccccc1C(=O)Nc1cc(NC(=O)c2ccccc2C(C)C)ccc1F
CC(C)Oc1ccccc1C(=O)Nc1cccc(NC(=O)c2ccccc2OC(F)(F)F)c1
COc1ccccc1C(=O)Nc1cc(NC(=O)c2cccc(C)c2)ccc1F
Cc1cccc(C(=O)Nc2cccc(NC(=O)c3cccc(F)c3)c2)c1
